Vaccinia mCherry – vaccinia inhibition (mCherry reporter); Potency, µM (top dose mostly 36.5 µM), for the others: top-dose activity change, negative = inhibition, hits mostly inhibitors; Vaccinia virus mCherry reporter infection, fluorescence; 310,000 compounds, 0.63% hits; calls by dose curve; tested in A549 cells; note: nearly all actives have a fitted effect of over 35% in size
Vaccinia Venus – inhibitors of vaccinia virus (Venus reporter) | Vaccinia virus Venus reporter expression, fluorescence | Potency, µM (series often up to 36.5 µM), for the others: at the top dose activity change, negative = inhibition, usual class: inhibitors | 330,000 compounds, 0.46% hits | AID 720580; calls by dose curve; tested in A549 cells; note: nearly all actives have a fitted effect of over 30% in size
HCV inhibitor – blocks hepatitis C virus; Huh7.5.1 HCVcc-Cre infection, luciferase reporter, 44 h; Potency, µM (highest dose often 41.8 µM), inactives show top-dose activity change, negative = inhibition, hits mostly inhibitors; 340,000 compounds, 3.4% hits; active = well fitted inhibition curve with a large enough effect; inconclusive = small, poorly fitted or top-dose-only effect, or another doubt; inactive = no such curve, though single readings can be large or run the other way
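Infectious HCVcc-Cre (~0.5 moi) was added to cells just after compound, with cells seeded 4 h earlier at 1,000 per well. Luciferase activity after 44 h culture reported infection; substrate was incubated 15 min at room temperature before reading.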
The depositor's hits bear a star; i = inactive; ? = inconclusive; . = not tested or not shown; [ ] = dose if it differs, or a comment. Most compounds without a hit are left out; they make up all but 3.3% or so of the library. % is set by controls: 0 for no effect and ±100 for the full control effect; potency is the fitted concentration of half-maximal effect.

SMILES	Vaccinia mCherry	Vaccinia Venus	HCV inhibitor
CCNC(=O)C1(C)CCCN(Cc2csc(-c3ccccc3)n2)C1 (stereo not drawn)	-14%	0%	.
O=C(Cn1c(-c2ccccc2)c[n+]2ccsc12)c1ccc([N+](=O)[O-])cc1	.	.	10µM*
CCCC(=O)NC(c1cccs1)c1cc([N+](=O)[O-])c2cccnc2c1O (stereo not drawn)	?	-26%	?
CCOc1cccc(C2C(C#N)=C(N)Oc3cc(C)[nH]c(=O)c32)c1OCC (stereo not drawn)	.	.	-1%
COc1ccc(-c2csc(NC(=O)c3ccc(OCC(=O)N4CCOCC4)c(OC)c3)n2)cc1	-18%	-19%	?
C/C(=N\N1CCN(Cc2ccc(Cl)cc2)CC1)c1ccc([N+](=O)[O-])cc1	-22%	-4%	11µM*
O=C(NCCc1ccccn1)c1cnn(-c2ncc3c(n2)-c2ccccc2CC3)c1C1CC1	-28%	-22%	.
CCc1ccccc1NC(=O)Nc1ccc2snnc2c1	-6%	-6%	.
COc1ccc(/C=C/C(=O)Nc2cccc(S(=O)(=O)N3CCCC3)c2)cc1OC	i	-21%	10µM*
COc1cc(C(C(=O)NC(C)(C)C)N(Cc2ccccc2)C(=O)c2cnccn2)cc(OC)c1OC (stereo not drawn)	-16%	-2%	23%
Cc1cccc(N2CCN(C(=O)C3CCN(S(=O)(=O)c4c(C)noc4C)CC3)CC2)c1C	-15%	-12%	13µM*
CC(C)(C)c1ccc(/C=N/Nc2nncn2N)cc1	?	?	10%
COc1cc(NC(=O)CCS(=O)(=O)c2ccc3c(c2)CC(=O)N3C)cc(OC)c1OC	-8%	-4%	.
CN(C1CCCCC1)S(=O)(=O)c1ccc2c(c1)c(=O)c(C(=O)NCCc1ccccc1)cn2C	-13%	1%	.
COc1ccccc1NC(=O)c1ccc(NC(=O)CN2CCCC2)cc1	i	-22%	?
Cc1nn(-c2ccccc2)c(/N=C/c2ccc(O)cc2)c1-c1ccccc1	i	-12%	-7%
CC(=NNC(=O)Cn1ccc(C(F)(F)F)n1)c1ccc(-n2ccnc2)cc1	-2%	-12%	20%
COc1cc(O)c(NC(C)=O)c2nonc12	-21%	3%	5%
COc1ccc(/C=C/C(=O)N2CCN(S(=O)(=O)c3ccccc3)CC2)cc1OC	i	-9%	-26%
CC12CCC(=O)N1C(C(=O)Nc1cc(Cl)ccc1N1CCCC1)CS2 (stereo not drawn)	i	-14%	8.9µM*
CN(CC(=O)Nc1c(Cl)cccc1Cl)C(=O)c1cc(-c2cccs2)nn1-c1ccccc1	0%	-13%	?
COc1ccc(CCC(=O)NCCS(=O)(=O)N2CCN(c3ccccc3OC)CC2)cc1	.	.	14µM*
CC(C#N)Sc1ccc(S(=O)(=O)N2CCCCC2)cn1 (stereo not drawn)	.	.	6%
CC(Nc1nc(-c2cccnc2)nc2ccccc12)c1ccc(F)cc1 (stereo not drawn)	?	-27%	8.9µM*
Cc1cc(C)cc(NC(=O)Cc2csc(COc3cccc(C)c3)n2)c1	-10%	-7%	.
SMILES	Vaccinia mCherry	Vaccinia Venus	HCV inhibitor
O=C(N/N=C/c1ccncc1)c1cc(Br)ccc1OCc1ccccc1	i	-11%	8.9µM*
Cc1cn2c(=O)cc(COc3cccc(NC(=O)c4ccc(C(C)(C)C)cc4)c3)nc2s1	i[7.34 µM]	-9%[7.34 µM]	.
Cc1c(C(=O)NCCCc2ccncc2)cnn1-c1ncc2c(n1)-c1ccccc1CC2	-2%	?	.
O=C(Nc1cccc(-c2csc(Nc3ccccc3)n2)c1)c1ccccc1	5µM*	?	?
COc1ccc(CCn2c(=S)[nH]c(=O)c3cccnc32)cc1OC	-16%	-29%	.
FC(F)(F)c1nc(N2CCCC2)ncc1-c1nnnn1-c1ccccc1	.	.	11µM*
Cc1nc(N2CCN(C(=O)COc3ccccc3)CC2)c2c(C)c(C)sc2n1	?	?	13µM*
O=C(NCC1Cc2cccc(-c3nccs3)c2O1)c1ccnc(Cl)c1 (stereo not drawn)	-10%	-25%	.
COc1ccc(/C=C\c2onc(C)c2S(=O)(=O)N2CCC(C(=O)Nc3cccc(Cl)c3)CC2)cc1	-20%	-19%	.
O=C(Nc1ccc(OCC(F)(F)C(F)F)c(C(F)(F)F)c1)c1ccccc1O	?	10µM*	6.3µM*
CN(C)S(=O)(=O)c1cccc(NC(=O)NCCCl)c1	.	.	4%
Cc1c(NC(=O)c2cc(-n3cnnc3)ccc2Cl)cccc1-c1nc2ccccc2o1	?	-18%	?
CCCCOc1ccc(C(O)C(CN2CCCCC2)c2ccccc2)cc1 (stereo not drawn)	-10%	-9%	?
CCOc1ccccc1N1CC(O)=C(c2nc3ccccc3s2)C1=N	-12%	?	?
CCN(c1ccccc1)S(=O)(=O)c1cccc(C(=O)NCC(c2ccco2)N2CCCC2)c1 (stereo not drawn)	-8%	-26%	10µM*
O=C(Nc1ccc(Cl)c(S(=O)(=O)N2CCCCC2)c1)c1ccncc1	-27%	-25%	8.9µM*
Cc1ccc(-n2c3nc(=O)n(C)c(=O)c-3cc3ccccc32)cc1	-27%	-10%	-2%
CNC(=O)c1ccc2nc(-c3cccc(C)c3)c(-c3cccc(C)c3)nc2c1	i	-5%	.
O=C(Nc1ccccc1C(=O)N1CCCCC1)c1ccc(Cl)cc1Cl	3%	-2%	-7%
Cc1cc(N/N=C/c2ccccc2)nc(N)n1	-21%	-6%	-5%
O=C(Nc1nnc(-c2ccc3c(c2)CCCC3)o1)c1ccccc1	10µM*	?	?
COc1ccc2sc(-c3ccc(N(C)C)cc3)c(C#CC(C)(C)O)c2c1	-21%	?	3.2µM*
COc1ccc(S(=O)(=O)/N=C2/C=CC(=O)C(C)=C2C)cc1	.	.	13µM*
O=C1N[C@@H](Cc2ccccc2)COC(=O)[C@H](Cc2ccc(F)cc2)C/C=C\C[C@H]1CC(=O)N(CCO)Cc1ccccc1	-9%	?	-21%
COc1ccc(OCC(=O)NNc2c3ccccc3nc3ccccc23)cc1	-22%	?	6.3µM*
SMILES	Vaccinia mCherry	Vaccinia Venus	HCV inhibitor
COc1ccc(CCNC(=O)C(=O)NCC(c2cccs2)S(=O)(=O)c2ccc(F)cc2)cc1 (stereo not drawn)	-18%	-8%	.
Cc1ccc(C2N(C)C(=O)c3ccccc3N2C)cc1 (stereo not drawn)	?	-19%	?
CCOC(=O)c1cc(-c2ccc(OC)cc2)nn1Cc1ccccc1	-13%	-6%	.
COc1ccc(CCCNC(=O)C2Cc3c(-c4ccccc4)ccnc3O2)cc1 (stereo not drawn)	?	-28%	.
Cc1cc(C)cc(N2C(=O)NC(=O)/C(=C\c3cc(C)n(C)c3C)C2=O)c1	-4%	-1%	-1%
CCOC(=O)c1c(C)cc(O)c(C=O)c1O	-14%	-9%	.
O=C(/C=C/c1c(F)cccc1Cl)c1ccc(O)cc1	.	.	11µM*
Cc1ccc(Cl)c2sc(NC(=O)CS(=O)(=O)c3ccc(Cl)cc3)nc12	i	-15%	.
Cc1ccccc1C1=NC(C(F)(F)F)(C(F)(F)F)c2c(n(C)c(=O)n(C)c2=O)N1	i	-22%	?
CN1CCCC(CN2c3ccccc3Sc3ccccc32)C1 (stereo not drawn)	-29%	-27%	?
CCc1cccc(NC(=O)C2CCCN(c3ncnc4c3nc3n4CCCCC3)C2)c1 (stereo not drawn)	i	?	11µM*
c1ccc(CNc2nc(-c3ccccc3)nc3ccccc23)cc1	-13%	-23%	?
O=C(Nc1ccccc1Sc1ccccc1)c1cnn2c1NC(=C1CC1)C=C2C(F)(F)F	-19%	-13%	.
CC(C)N(C(=O)[C@H]1C[C@H](CC(=O)NC(C)(C)C)C(=O)N2CCc3c([nH]c4cc(CCC(=O)N(C)C)ccc34)[C@]12C)C(C)C	-2%	-1%	0.5µM*
COc1ccc(-c2cc(C(F)F)nc(-n3nc(C)cc3C)n2)cc1	i	-13%	?
C[C@]12c3[nH]c4cc(-c5ccco5)ccc4c3CCN1C(=O)[C@@H](CC(=O)NCc1cccc(C(F)(F)F)c1)C[C@@H]2C(=O)N1CCCCC1	11µM*	?	?
